These results are taken from PubChem BioAssay (NCI).

About 79,000 compounds went through this panel and 15% of them were active in at least one assay; those are over-represented in the sample as a whole. Values without a mark were called inactive. Active and inactive are the calls of the source. Rule as the data show it: active = growth inhibition above about 70%; inactive = the rest.

The nature of test [1]: NCI Yeast Anticancer Drug Screen. Data for the rad50 strain (AID 155).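 Also: 0% = growth of vehicle-only cultures of the same strain.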 Conditions: S. cerevisiae rad50 strain growth inhibition, active compounds read high; at 50.0 µM unless noted. Summed up:
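Yeast carrying a defined DNA repair defect were exposed to test compounds, and growth was compared with vehicle-treated controls to give percent inhibition.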

The nature of test [2]: NCI Yeast Anticancer Drug Screen. Data for the mec2-1 strain (AID 157). Conditions: S. cerevisiae mec2-1 strain, active compounds read high; at 50.0 µM unless noted. An outline of the steps: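 Strain: mec2-1 (DNA repair/cell cycle alteration). Compound exposure, then growth measured; inhibition expressed relative to vehicle.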
The nature of test [3]: NCI Yeast Anticancer Drug Screen. Data for the sgs1 mgt1 strain (AID 161).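 Also: 0% = growth of cultures given vehicle only.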 Conditions: S. cerevisiae sgs1 mgt1 strain, active compounds read high; at 50.0 µM unless noted. Summed up: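 Test agents were incubated with a DNA-repair-mutant yeast strain. Growth was then read and compared against vehicle-treated controls.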
Test [4] can be described thus: NCI Yeast Anticancer Drug Screen. Data for the cln2 rad14 strain (AID 165).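 Also: 0% = growth equal to vehicle treated cultures.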 Conditions: S. cerevisiae cln2 rad14 strain, active compounds read high; at 50.0 µM unless noted. Summed up:
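Compounds are applied to the cln2 rad14 yeast strain, and growth is then compared with that of vehicle-treated cultures to give inhibition.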

A short description of test [5]: NCI Yeast Anticancer Drug Screen. Data for the bub3 strain (AID 167). Particulars: S. cerevisiae bub3 mutant strain, active compounds read high; at 50.0 µM unless noted. An outline of the steps:
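Compounds were applied to a genetically altered yeast strain carrying a cell-cycle control defect. Growth inhibition was scored against vehicle-treated controls.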

Test [6] in a line: NCI Yeast Anticancer Drug Screen. Data for the mlh1 rad18 strain (AID 175). Particulars: S. cerevisiae mlh1 rad18 strain growth inhibition, active compounds read high; at 50.0 µM unless noted. An outline of the steps: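 Read-out is yeast growth inhibition, calculated against vehicle-only controls. The compound was applied to a strain engineered with DNA damage repair alterations.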

Regarding `CC(=O)N(c1nc2ccccc2s1)N1C(=O)c2ccccc2C1=O`, the growth inhibition in test [1] is -18.8%; in test [2], -33.3%; in test [3] it was -17.9%; in test [4], -2.15%; in test [5] it was -40.2%; in test [6] it was -20.2%.
Regarding `CCOC(=O)C(Cc1c[nH]c2c(N(CCO)CCO)cccc12)(NC(C)=O)C(=O)OCC`, the growth inhibition in test [1] was -0.45%; in test [2], -17.2%; in test [3], 16%; in test [4] it was 21.7%; in test [5] it was -5.55%; in test [6] it was 9.95%.
On to `CC(C)N(CCO)CC(O)Cn1cnc2ncnc(N)c21` (stereo not given), for which the growth inhibition in test [1] was 2.15%; in test [2], -10.8%; in test [3] it was -24.9%; in test [4], 6.7%; in test [5] it was -28.4%; in test [6], 4.45%.
`Cc1c(Cl)cccc1NC(=O)COc1ccc(Cl)cc1`: the growth inhibition in test [1] was 16.4%; in test [2], 9.4%; in test [3], 4.2%; in test [4], -3.7%; in test [5], 6.5%; in test [6] it was 4.05%.
As to `COc1ccc(/C=N/N=C(/C(=O)c2ccc(OC)cc2)c2ccc(OC)cc2)cc1`, the growth inhibition in test [1] was 32.6%; in test [2], 0.3%; in test [3], 11.8%; in test [4] it was 3.2%; in test [5], 2.2%; in test [6] it was 6.8%.
With `COc1ccc(C2(O)OCC(COc3cc(C)c(Cl)c(C)c3)O2)cc1OC` (stereo not given), the growth inhibition is -10% in test [1]; 1.35% in test [2]; 8.85% in test [3]; 18.5% in test [4]; -6.05% in test [5]; 3.45% in test [6].
Regarding `Cn1cc2c([N+](=O)[O-])cccc2n1`, the growth inhibition in test [1] was 5.35%; in test [2] it was 3.75%; in test [3] it was 14.7%; in test [4] it was -4.6%; in test [5], -0.9%; in test [6] it was 13.2%.
As for `CN(C)CCCC(=O)O`, the growth inhibition is -13.3% in test [1]; -45.4% in test [2]; -14.1% in test [3]; 2.8% in test [4]; -31.9% in test [5]; -0.35% in test [6].
With `CCCCCCCCCCCC[N+](C)(C)C(C)Cc1ccccc1` (stereo not given), the growth inhibition in test [1] was 99.3% (active); in test [2], 99.5% (active); in test [3], 89.8% (active); in test [4] it was 99.4% (active); in test [5], 99.2% (active); in test [6], 99.3% (active).
`CCOC(=O)N(C)C1(c2ccccc2)CCN(CCCC(=O)c2ccc(F)cc2)CC1`: the growth inhibition in test [1] was 23%; in test [2], -34.9%; in test [3] it was 7.55%; in test [4] it was -26.6%; in test [5], -7%; in test [6], -17.2%.
`COc1ccc(C2OC3=C(Nc4ccccc4N3)C2=O)cc1` (stereo not given): the growth inhibition was 19.5% in test [1]; 5.8% in test [2]; 27.4% in test [3]; 14.1% in test [4]; -14.3% in test [5]; 46.2% in test [6].
For `Nc1ccccc1NC(=O)C(F)(F)C(F)(F)C(F)(F)C(=O)Nc1ccccc1N`, the growth inhibition in test [1] is 3.15%; in test [2], -6.25%; in test [3], -14.6%; in test [4], -12.3%; in test [5], 28.6%; in test [6] it was -16.6%.
For `C=C1CC2C=CC1C2` (stereo not given), the growth inhibition in test [1] was 3.65%; in test [2], -25.4%; in test [3], 1.3%; in test [4], 0.25%; in test [5] it was -15.8%; in test [6] it was 2.85%.
With `O=C(NCc1ccccc1)C(=O)NCc1ccccc1`, the growth inhibition in test [1] is 4.35%; in test [2], -1.85%; in test [3] it was -7.25%; in test [4] it was 3.5%; in test [5], -6.9%; in test [6] it was 5%.
`CCCCC(NC(=O)c1ccc2ccccc2n1)C(=O)O` (stereo not given): the growth inhibition in test [1] is -0.35%; in test [2] it was 9%; in test [3], 1.5%; in test [4], 7.35%; in test [5] it was -8.7%; in test [6], 20.2%.
For the compound `O=c1oc(-c2ccccc2CCl)nc2ccccc12`, the growth inhibition in test [1] is 0.95%; in test [2], -17.1%; in test [3] it was 15.8%; in test [4], 15.3%; in test [5], -13.8%; in test [6], -5.9%.
Consider `CC(=O)Oc1cc(C)c(OC(C)=O)c2ccccc12`, for which the growth inhibition in test [1] is -6.6%; in test [2], 17.7%; in test [3], 4.45%; in test [4], -1.3%; in test [5] it was 10.3%; in test [6] it was 4.1%.
For the compound `Cc1ccc(C)n1-c1ccccc1`, the growth inhibition was -12.6% in test [1]; -37.5% in test [2]; -7.75% in test [3]; 9% in test [4]; -8.2% in test [5]; -19.4% in test [6].
Take `CC(=O)[CH-]C(=O)c1ccccc1.CC(=O)[CH-]C(=O)c1ccccc1.CC1(C)OCC(C2OC3OC(C)(C)OC3C2[O-])O1.CC1(C)OCC(C2OC3OC(C)(C)OC3C2[O-])O1.[Ti+4]` (stereo not given): the growth inhibition in test [1] is 29.9%; in test [2], 5.65%; in test [3], 14.8%; in test [4], 14.9%; in test [5], 27.9%; in test [6] it was 20.2%.
As for `C/C(=N/NC(N)=O)C1CCc2ccccc2C1` (stereo not given), the growth inhibition in test [1] was 43%; in test [2], -6.9%; in test [3] it was 3.2%; in test [4] it was 1.95%; in test [5] it was 7.8%; in test [6] it was 22.9%.
